High-throughput results (PubChem)
This is one part of a sample in which hits are shown more often than they occur.
Dicer inh: inhibitors of Dicer pre-microRNA processing, primary screen, biochemical, cat-ELCCA, chemiluminescence. Endoribonuclease Dicer (Homo sapiens), Q9UPY3. cat-ELCCA pre-miR-21 Dicer processing; hits give high values. z-score at 25 µM. 6% of 47,000 active; in the data active = z-score above about 3, passing the limit was not always enough;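 also: plate controls were vehicle for no effect and no enzyme for full effect; higher signal means more uncleaved substrate so more Dicer inhibition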
* hit, by the source's call.

SMILES	Dicer inh
CNC(=S)N/N=C/c1c(O)ccc2ccccc12	0.57
Cc1cc(C)c2c3c(sc2n1)C(=O)N(c1cccc(Cl)c1)CC(=O)N3	0.84
CSc1ccc(CN2CCN(S(=O)(=O)c3ccc(Cl)cc3)CC2)cc1	3.5*
COC(=O)Cn1cc(C(=O)C2CCCCC2)c2ccccc21	-0.91
O=C1C2ON(c3ccccc3)C(c3cc(Br)ccc3O)C2C(=O)N1c1ccccc1 (stereo unspecified)	4.7*
COCCN1C(=O)C(=O)/C(=C(/O)c2ccccc2)C1c1ccccc1OC (stereo unspecified)	-3.9
CC1=N/C(=C\c2ccc3ccccc3c2)C(=O)O1	-0.93
Cc1ccc(C(=O)C(C)Sc2nnc(-c3ccc4ccccc4c3)n2C)cc1Cl (stereo unspecified)	-0.6
COc1cc(C2Oc3c(OC)cccc3C3CC(c4cc(C)ccc4O)=NN32)ccc1O (stereo unspecified)	14*
Cc1nn(C)c(NN2C(=O)c3cccc4cc([N+](=O)[O-])cc(c34)C2=O)c1[N+](=O)[O-]	-0.06
COc1ccc(N2C(=O)CC3(CCCCC3)CC2=O)cc1OC	-1.8
COc1ccc(C(=O)Oc2cccc3cccnc23)cc1Cl	4.4*
CCOc1ccc(C(C)(C)C)cc1S(=O)(=O)n1cnc2ccccc21	-1.8
CC1=C(C(=O)OCCOC(C)C)C(c2ccccc2Br)C2=C(CC(C)(C)CC2=O)N1 (stereo unspecified)	0.11
O=C(CCc1ccccc1)NNc1c(Cl)cccc1Cl	-1.9
CCCCC(=O)N(c1ccc2oc(=O)sc2c1)S(=O)(=O)c1ccc(OC)cc1	2.4
CN(CCO)c1nc2c([nH]1)c(=O)[nH]c(=O)n2C	0.81
CC(C)(C)NC(=S)N/N=C\c1[nH]ncc1Cl	5*
O=C(Nc1ccc2c(c1)OCO2)Oc1ccccc1	-0.16
O=C(Nc1nc2c(s1)CCCC2)C(=O)c1c(-c2ccccc2)cc2ccccn12	-0.48
CCC/C(O)=C(/C=Nc1ccccc1C(=O)OC)C(=O)OCC	3.2*
O=C(Cn1nnc(-c2ccccc2C(F)(F)F)n1)NNS(=O)(=O)c1cccc(Cl)c1	0.86
COc1ccc(-c2oc3ncnc(NCCCn4ccnc4)c3c2-c2ccc(OC)cc2)cc1	1.3
O=C(Cn1nnc2sc3c(c2c1=O)CCCC3)Nc1ccc(Cl)cc1	-0.06
O=C1c2ccccc2C(=O)N1c1ccc([N+](=O)[O-])cc1	-1.1
SMILES	Dicer inh
COc1ccc(-c2c(C)nn3c2N=C(c2ccco2)CC3c2ccccc2)cc1 (stereo unspecified)	-0.13
CC1=C(C(=O)Nc2ccccn2)C(c2ccc(Br)cc2)n2nnnc2N1 (stereo unspecified)	2.3
COc1cccc(CN2CCN(Cc3c[nH]c4ccccc34)CC2)c1OC	3.4*
COc1ccc(-c2cnc(NCc3cc(Br)ccc3F)n2C)cc1	-1.2
CCOC(=O)C(NC(=O)c1cccc(Cl)c1)(Nc1ccc(F)c(F)c1F)C(F)(F)F (stereo unspecified)	0.9
Cc1ccc(NC(=S)N2CCCc3ccccc32)c(C)c1	0.86
CCOC(=O)c1cc(C(N)=S)c(C)nc1C(F)(F)F	-1.1
COCCCn1c(=S)[nH]c2cc(Cl)ccc2c1=O	-10
N=c1c2cnn(-c3ccccc3)c2ncn1/N=C/c1ccc(Cl)cc1Cl	0.21
COC(=O)C1=NOC2C(=O)N(c3ccc(OC)cc3)C(=O)C12 (stereo unspecified)	1
COc1ccc(-c2cc3c(=O)oc4ccccc4c3[nH]2)cc1	4*
CCCn1c(Nc2nc3ccccc3n2C)nc2ccccc21	4.9*
N#C/C(=C\N(CCS(=O)(=O)c1ccc(Cl)cc1)Cc1cccs1)S(=O)(=O)c1cccs1	-0.13
O=C1CCCc2c1cc(C(=O)O)c(=O)n2-c1ccccc1	3.7*
Oc1ccc2ccccc2c1CN1CCc2ccccc2C1	3.6*
C/C(=N\NC1=NCCN1)c1ccc(C)cc1	-0.13
CCOC(=O)c1cnc(O/N=C/c2ccc(F)cc2)nc1C(F)(F)F	-0.18
Cc1ccc(Cc2cn3cc(-c4ccc(Br)cc4)nc3s2)cc1	-0.39
Cn1c(SCC(=O)c2ccc(Br)cc2)nnc1-c1ccccc1	0.33
O=C1CC(c2cccs2)Cc2nc(NCCSc3ccc(Cl)cc3)ncc21 (stereo unspecified)	0.83
Cc1cc(NC(=O)CCCC(=O)O)no1	0.56
O=C(COc1ccc(Cl)cc1)N1CCN(Cc2ccc3c(c2)OCO3)CC1	0.41
O=C(Cc1ccc(Cl)cc1)c1ccc(O)cc1O	4.1*
COc1ccc(Oc2coc3cc(OCCCc4ccccc4)ccc3c2=O)cc1	-2
Cc1cc(=O)[nH]c(SCC(=O)N(c2ccccc2)c2ccccc2)n1	1.3
SMILES	Dicer inh
CCN1C(=O)C2(/C(=C(/O)c3ccc(C)c(F)c3)C(=O)C(=O)N2CCN2CCOCC2)c2ccccc21 (stereo unspecified)	-1.4
CC(=O)OCC12CC=C(C)C(C1)C(c1ccccc1OC(C)=O)OC2 (stereo unspecified)	0.85
Cc1sc2nc(C)n(N)c(=O)c2c1C	0.12
Clc1ccc(-c2nnc3sc(-c4ccccc4)nn23)cc1	1.1
CC(C)N1C(=O)C(O)(CC(=O)c2ccc(F)cc2)c2ccccc21 (stereo unspecified)	-1.4
Cc1ccc(C(=O)CC2(O)C(=O)N(Cc3ccccc3)c3ccc(Br)cc32)s1 (stereo unspecified)	3.6*
O=C1COCC(=O)N1CCc1c[nH]c2ccccc12	-1.2
c1ccc(-c2nn3c(-c4ccccc4)nnc3s2)cc1	-0.02
COc1ccc(NC(=O)OC(C)C)cc1	3.5*
Cc1nc2c(cnn2-c2ccccc2)c(=O)n1/N=C/c1ccccc1	-0.04
Cc1ccc(-c2cc3nc(-c4cccnc4)cc(C(F)(F)F)n3n2)cc1	-0.17
CCOC(=O)c1nnn(-c2cc(Cl)cc(Cl)c2)c1Sc1ccc(C)cc1	-0.13
O=C1C2C3c4ccccc4C(c4ccccc43)C2C(=O)N1c1ccc(F)cc1 (stereo unspecified)	-0.84
Cc1sc2ncn(Cc3c(F)cccc3Cl)c(=O)c2c1C	-0.03
CC1c2ccsc2CCN1C(=S)NC(=O)c1ccc(C(C)(C)C)cc1 (stereo unspecified)	-1.3
COc1ccc(S(=O)(=O)Nc2ccc3oc4c(c3c2)C(=O)CCC4)cc1	0.14
CC(=O)COc1nc2c(c(-c3ccco3)c1C#N)CCc1ccccc1-2	243
CC(C)CC(=O)N1CCN(CC2CC=CCC2)CC1 (stereo unspecified)	1.6
CC1(C)CC(=O)C2=C(C1)Nc1ccccc1NC2c1cccc(Oc2ccccc2)c1 (stereo unspecified)	3
O=S(=O)(CCSc1nccc(-c2cccs2)n1)c1ccc(F)cc1	0.76
CCOC(=O)C(O)(NC(=O)c1ccccc1Cl)C(F)(F)F (stereo unspecified)	0.08
Cc1cc(C)nc(SCC(=O)c2ccc(O)cc2O)n1	0.35
Cc1nc(C(=O)N/N=C/c2[nH]ncc2Cl)cs1	-0.33
O=C(/C=C(\C(=O)c1ccccc1)c1ccccc1)c1ccc2c(c1)OCCO2	0.47
COc1ccc(/C=C/c2nc(-c3ccccn3)no2)cc1OC	2.4
SMILES	Dicer inh
O=c1cc(CSc2n[nH]c(=O)n2-c2cccnc2)c2ccc(O)cc2o1	-3.6
COC(=O)C(CCSC)NS(=O)(=O)c1cc(C(F)(F)F)cc(C(F)(F)F)c1 (stereo unspecified)	4.8*
Cc1cc(C)nc(NS(=O)(=O)c2ccc(Nc3nc(-c4cccnc4)cs3)cc2)n1	-0.72
CC(C)(C)NC(=O)c1cc2nc3c(c(C(F)(F)F)n2n1)CCc1ccccc1-3	3.6*
c1cncc(C2=NN3C(C2)c2ccccc2OC3c2cccs2)c1 (stereo unspecified)	-0.24
CC1CCc2sc3ncnc(NCCCN4CCOCC4)c3c2C1 (stereo unspecified)	11
